In PubChem BioAssay AID2289 (National Center for Advancing Translational Sciences (NCATS), 2010):
The campaign covered roughly 340,000 compounds. About 3,300 (0.97%) were called active. Roughly 9% stayed inconclusive and do not appear here. The call rests on the fitted dose curve; in most records, active means well fitted inhibition curve with a large enough effect; inconclusive means small, poorly fitted or top-dose-only effect, or effect the other way; inactive means flat fitted curve, though single readings scatter. The list shows a part of the results.

Experiment: qHTS Assay for Modulators of miRNAs and/or Inhibitors of miR-21; further: nearly all actives have a fitted effect of over 55% in size
Settings: HeLa miR-21-FLuc reporter, luciferase luminescence, 48 h; actives lower the signal
Method in brief: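 Compounds were titrated across several concentrations (up to approximately 40 uM) and incubated 48 hours with HeLa miR-21-FLuc reporter cells (miR-21 target sequence downstream of FLuc, endogenous miR-21). Readout was firefly luciferase luminescence after lytic detection reagent.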
Potency means the concentration at half of the fitted maximal effect.

Potency, active:
O=C(O)c1cccc(NC(=S)N/N=C/c2ccccc2OCc2ccc(Br)cc2)c1 11.7 µM
COc1ccc(-c2nc3c4ccccc4[nH]c(=O)n3n2)cc1 3.69 µM
Cc1ccc(Nc2nc(N)c([N+](=O)[O-])c(NCc3ccco3)n2)cc1 18.5 µM
CC(C)(C)c1ccc(/C=N/NC(=O)C2CCCC2)cc1 16.5 µM
O=C(NNc1nc2cc3c(cc2s1)OCCO3)c1ccccc1 14.7 µM
COc1cc(C(C)=O)ccc1Oc1ncnc2c1cnn2-c1ccc(F)cc1 4.14 µM
O=C(CCCn1c(=O)c2cccn2c2ccccc21)Nc1cccc(Cl)c1 2.93 µM
CC(=O)Nc1nnc(COc2ccc(Cl)cc2)s1 3.29 µM
CC1CCN(C(=O)c2cc(-c3ccco3)on2)CC1 3.69 µM
Cc1ccc(CONC(=O)c2ccccc2)cc1 18.5 µM
COc1ccc(C(=O)NC(=S)NC2CCCCC2)cc1 7.36 µM
O=C(O)c1cnn(-c2nc(-c3ccc(Cl)c(Cl)c3)cs2)c1C(F)(F)F 5.21 µM
Cc1cc(OCc2cn3cccnc3n2)ccc1Cl 7.36 µM
CCc1c(C)sc(NC(=O)c2ccco2)c1C#N 11.7 µM
Clc1ccccc1-c1nc2ccccc2[nH]1 1.31 µM
Cc1cccc(NC(=O)c2sc3nc(N)c(C#N)cc3c2N)c1 4.14 µM
O=C(O)c1cnn(-c2nc(-c3ccc(Br)cc3)cs2)c1C(F)(F)F 11.7 µM
O=C(/C=C/c1cccs1)c1ccc(NC(=O)c2ccccc2F)cc1 13.1 µM
COCC(=O)n1nc(-c2ccco2)nc1NCc1ccccc1Cl 16.5 µM
O=C(Cc1c(Cl)cccc1Cl)OCc1ccccn1 18.5 µM
O=C1N/C(=C\c2nc3ccccc3s2)c2ccccc21 0.0736 µM
N/C(=N\OC(=O)c1ccc(Cl)cc1)c1cccnc1 2.61 µM
COc1cccc(C(=O)Nc2ccc3c(C)cc(=O)oc3c2)c1 0.329 µM
CC(=O)Nc1ccc(-c2nc3cc(Cl)ccc3o2)cc1 0.369 µM
CCC(N=c1cc(-c2ccc(OC)cc2)oc2ccc(C)cc12)C(=O)O (centres undefined) 0.293 µM
CCOC(=O)c1oc2c(c1C)/C(=N/O)CCC2 11.7 µM
C=CCc1c(C)nc2c(-c3ccccc3)cnn2c1N1CCOCC1 1.65 µM
CC(C)c1cc(C(N)=O)c(NC(=O)c2cccc(COc3ccc(Cl)cc3)c2)s1 0.585 µM
C/C(=N\Nc1nncc2ccccc12)c1cccc(OC(F)F)c1 0.414 µM
COc1ccccc1C(=O)Nc1ccc2c(c1)OCO2 9.27 µM
Cc1c(/C=C/C(=O)c2cccs2)cnn1C 14.7 µM
CC(OC(=O)CNC(=O)c1ccccc1F)C(=O)Nc1nc(-c2ccccc2)cs1 (centres undefined) 4.65 µM
Cc1ccc(OC(=O)COc2ccccc2C)c(-n2nc3ccccc3n2)c1 4.14 µM
CCOc1ccc(N=C(/C(C(=O)C(=O)N2CCOCC2)=C(\O)c2ccccc2)c2ccccc2)cc1 3.69 µM
CCC(=O)Nc1ccc2c(c1)ncn2-c1ccc(OC)cc1 16.5 µM
C=CCn1c(C)csc1=Nc1ccc(C(C)=O)cc1 10.4 µM
CN(C)S(=O)(=O)c1cccc(NC(=O)COC(=O)c2cc3ccccc3oc2=O)c1 6.56 µM
CN(C)c1ccc(-c2ccc3c(=O)c4ccccc4n(C)c3c2)cn1 4.65 µM
Cc1[nH]n(C(N)=S)c(=O)c1N=Nc1ccc2ccccc2c1 1.47 µM
Cc1ccc(OCC(=O)Nc2ccon2)c([N+](=O)[O-])c1 6.56 µM
CN1CCc2c(sc(/N=C/c3cc(Cl)ccc3O)c2C#N)C1 6.56 µM
COc1ccc(NC(=O)c2ccc(Br)o2)cc1 4.14 µM
Nc1nc2sc3c(c2c(=O)s1)CCCC3 16.5 µM
CCCCOC(=O)Nc1ccc(N2CCOCC2)cc1 7.36 µM
Oc1ccc(-c2cn3ccccc3n2)cc1O 3.29 µM
c1ccc2c(c1)oc1c(N3CCOCC3)ncnc12 16.5 µM
CCn1c(C)cc(C=C2C(=O)c3ccccc3C2=O)c1C 13.1 µM
COCCn1c(C(F)(F)F)ccc(NC(=O)c2ccccc2)c1=O 1.85 µM
O=C(CSc1ccccc1)NCCc1ccccc1 14.7 µM
Cc1ccc(/C(N)=N/OC(=O)c2ccc(C)cc2Cl)cc1 0.261 µM
O=C(Nc1ncccc1Cl)C1COc2ccccc2O1 (centres undefined) 4.65 µM
COc1ccc(NC(=S)Nc2cc(C)ccn2)c(OC)c1 1.65 µM
C=CCNC(=O)/C=C/c1ccc(C(C)C)cc1 7.36 µM
COC(=O)c1ccc(NN=Nc2ccc(C)cc2)cc1 2.07 µM
c1ccc(-c2nnc(-c3ccccc3)o2)cc1 1.31 µM
COc1ccc(C(=O)Nc2nnc(SCC(=O)Nc3ccc(NC(C)=O)cc3)s2)c(OC)c1 0.0656 µM
CCCC(=O)N(CCN1CCOCC1)c1nc2cc(C)c(C)cc2s1 2.33 µM
Cc1cc(C)c(C#N)c(SCc2cn3ccccc3n2)n1 18.5 µM
Cc1ccc(CNc2ccc3c(c2)ncn3C)cc1 3.29 µM
CCOc1ccc(Nc2oc(Cc3ccccc3)nc2C#N)cc1 11.7 µM
Cc1cccc2c1-c1sc(C(=O)Nc3ccccc3C(N)=O)cc1CO2 0.165 µM
Clc1ccccc1-c1nnc(-c2ccc3c(c2)OCO3)o1 0.585 µM
CCC(=O)Nc1nnc(/C=C/c2ccc(OC)cc2)s1 11.7 µM
Cc1ccc2nc(/C(C#N)=C/c3ccc(-c4ccc(C(=O)OC(C)C)cc4)o3)[nH]c2c1 4.14 µM
Cc1cc(O)cc2c(=O)c3ccccc3sc12 16.5 µM
Cc1ccc(CSc2ccc(-c3ccco3)nn2)cc1 6.56 µM
CCc1ccc2[nH]c(C(=O)Nc3ccc(Br)c(C)n3)cc2c1 1.65 µM
COC(=O)c1c(-c2ccncc2)csc1NC(=O)c1ccoc1C 1.85 µM
Cc1ccsc1C(=O)OCC(=O)N1CCc2ccccc2C1 3.29 µM
Cc1ccc(/C=C(\C#N)C(=O)Nc2ccc(Br)cc2)o1 0.656 µM
CCOc1ccc(N=Nc2c(N)[nH][nH]c2=O)cc1 2.93 µM
CSc1ccccc1OCc1cc(C(=O)NCc2cccc(C)n2)no1 7.36 µM
COC(=O)N/N=C\c1c(C)nn(-c2ccccc2)c1Cl 7.36 µM
CCOC(=O)Nc1sc2c(c1C#N)CCC(C)C2 (centres undefined) 5.21 µM
CCCCc1ccc(NC(=O)C2CCCO2)cc1 (centres undefined) 1.85 µM
N#CC1CC(c2ccccc2)=NN1c1ccccc1[N+](=O)[O-] (centres undefined) 5.85 µM
Cc1ccc(C(=O)Cn2cnc3ccccc3c2=O)cc1 5.85 µM
Cc1c(C(=O)OC(C)C)sc(N)c1C(=O)OC(C)C 6.56 µM
COc1ccc2cc3cc(C(=O)N4CCCC(C)C4)oc3nc2c1 (centres undefined) 1.04 µM
COCCn1c(SCc2nc3ccccc3s2)nc2ccccc21 8.26 µM
O=c1[nH]cnc2scc(-c3ccc(-c4ccccc4)cc3)c12 0.521 µM
NC(=O)c1ccc(NC(=O)c2cnc3ccccc3n2)cc1 7.36 µM
Cc1ccc(SC[C@H](c2ccccc2)N2CCN(C)CCC2=O)cc1 9.27 µM
N/C(=N\OC(=O)COc1ccccc1)c1ccccn1 5.21 µM
CC(Cc1ccccc1)NC(=O)c1cc2ccccc2o1 (centres undefined) 6.56 µM
O=C(/C=C/c1ccccc1)NCCC1=CCCCC1 5.85 µM
O=c1c2ccccc2nnn1COc1cccc2ccccc12 14.7 µM
COc1ccccc1NC(=O)Nc1ccc(N2CCOCC2)cc1 8.26 µM
N/C(=N\OC(=O)C12CC3CC(CC(C3)C1)C2)c1ccccn1 5.21 µM
CCn1c(C)nc2cc(C(=O)NNC(=S)Nc3ccc(F)cc3)ccc21 8.26 µM
Cc1cc(NC(=S)Nc2ccc(C)c(Cl)c2)n[nH]1 7.36 µM
COCCN(CCOC)S(=O)(=O)c1ccc(C(=O)Nc2sc3c(c2C(N)=O)CCCCC3)cc1 5.21 µM
COc1ccc2cnn(-c3ccc(C)cc3)c(=O)c2c1OC 6.56 µM
COc1cc(/C=C2\Oc3cc(O)ccc3C2=O)ccc1O 5.21 µM
COc1ccc2cc3cc(C(=O)N4CCCCCC4)oc3nc2c1 0.414 µM
CCOC(=O)C1(Cc2ccccc2)CCCN(C(=O)c2cnn(CC)c2)C1 (centres undefined) 9.27 µM
O=C(NCCCn1ccnc1)c1cc(-c2ccccc2)on1 16.5 µM
CCc1ccc(NC(=O)c2ccccc2Br)cc1 2.07 µM
COc1cnn(-c2ccc(Br)cc2)c(=O)c1SCc1ccccc1 13.1 µM
O=C(NC1CCCC1)c1cc(-c2ccc(Cl)cc2Cl)on1 5.21 µM
Clc1ccccc1-c1nnc(COc2ccccc2)o1 5.85 µM
Nc1c(-c2ccc3c(c2)OCCO3)oc2ccccc2c1=O 2.93 µM
CCOC(=O)c1sc2nc3c(cc2c1N)COC(C(C)C)C3 (centres undefined) 0.0414 µM
COc1cc(/C=N/O)ccc1OCc1ccccc1Cl 2.93 µM
